ADAM17 inh: inhibitors of human ADAM17; P78536; recombinant ADAM17, EDANS/DABCYL FRET peptide cleavage; inhibition, % at 6.95 µM; actives 0.83% (n = 370,000); AID 720648;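 active = inhibition above the mean of compounds lying between control limits plus 3 SD, set per campaign, cut at about 8.5% in these data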;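 also: 0% = DMSO-only wells as the low control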
DSG3 Ab inh: human desmoglein-3 autoantibody binding inhibition | DSG3-coupled beads, scFv-anti-DSG3-GFP binding, flow cytometry; hits give low values | binding (percent of control), % at 10 µM | AID 588358 | actives 0.48% (n = 310,000);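 active = binding more than 3 SD below its plate's average and above zero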;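 also: hits lower antibody fragment binding to DSG3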
ADAM10 inh: inhibits human ADAM10 | actives 0.62% (n = 370,000) | O14672 | inhibition, % at 7 µM | recombinant ADAM10, EDANS/DABCYL FRET peptide cleavage, 3 h | AID 720582;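 active = inhibition above a per-campaign cutoff equal to the mean of compounds falling between control-based bounds plus 3 SD, cut at about 20% in these data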;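 also: 0% = DMSO wells while the 100% control is not disclosed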
Target sequence (O14672 214-748 limits assumed): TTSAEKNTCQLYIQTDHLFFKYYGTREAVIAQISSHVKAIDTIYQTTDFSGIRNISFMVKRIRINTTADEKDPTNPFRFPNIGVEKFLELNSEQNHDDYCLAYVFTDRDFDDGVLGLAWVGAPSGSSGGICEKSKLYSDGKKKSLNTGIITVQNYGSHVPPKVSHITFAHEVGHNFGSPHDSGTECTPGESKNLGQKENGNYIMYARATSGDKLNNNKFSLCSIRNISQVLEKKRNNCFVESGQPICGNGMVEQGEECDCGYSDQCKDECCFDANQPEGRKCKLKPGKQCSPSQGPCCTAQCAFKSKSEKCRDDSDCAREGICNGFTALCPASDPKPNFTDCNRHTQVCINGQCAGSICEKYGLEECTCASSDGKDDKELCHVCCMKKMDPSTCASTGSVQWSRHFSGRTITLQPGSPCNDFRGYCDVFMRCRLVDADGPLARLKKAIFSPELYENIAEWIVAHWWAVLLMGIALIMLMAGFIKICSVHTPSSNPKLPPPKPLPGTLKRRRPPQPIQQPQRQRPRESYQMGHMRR
rCAG RNA binder: molecules binding r(CAG) RNA repeats; r(CAG) RNA repeat, TO-PRO-1 dye displacement fluorescence; inhibition, % at 3 µM; actives 1.3% (n = 370,000); AID 651821;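 active = inhibition above the plate cutoff, the mean of all test compounds on that plate plus 3 SD, cut at about 35% in these data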;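 also: 0% = DMSO alone and 100% = 100 µM mitoxantrone as full dye displacement; higher means more dye released from RNA so lower well fluorescence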
KLK7 zymogen act: activators of human kallikrein-7 zymogen | purified proKLK7, EDANS-DABCYL substrate fluorescence; 100% is mature enzyme control, 0% vehicle | activation, % at 7 µM | actives 0.9% (n = 370,000);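 active = activation above the mean of all tested compounds plus 3 SD, computed per campaign excluding outliers beyond control limits, cut at about 13% in these data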
MPTP block: blocks calcium-induced mitochondrial swelling; isolated mouse mitochondria, Ca2+ swelling absorbance, 30 min; inhibition, % at 10 µM; actives 1.4% (n = 360,000);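 active = inhibition of 50% or more, scaled per plate between neutral and stimulator controls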;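 also: 0% = DMSO wells given calcium and 100% = 1 mM EGTA wells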
rCAG binder conf: r(CAG) RNA repeat binding, confirmation; shares compounds with rCAG RNA binder; TO-PRO-1 dye displacement fluorescence; inhibition, % at 3 µM; actives 70% (n = 4,300);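 active = inhibition above a per-plate cutoff, the mean inhibition of sample wells plus 3 SD, cut at about 35% in these data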;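 also: loss of TO-PRO-1 fluorescence as compound displaces dye from 1x1 AA loop RNA; 0% = DMSO only wells and 100% = 100 µM mitoxantrone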
DNA CAG counter: disrupts DNA CAG TO-PRO-1 complex, flagging rCAG hits | shares compounds with rCAG RNA binder | d(CAG) DNA oligo TO-PRO-1 dye displacement, fluorescence | inhibition, % at 3 µM | actives 94% (n = 4,300) | AID 652068;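 active = inhibition above its plate's cutoff, the mean test-well inhibition plus 3 SD, cut at about 4.8% in these data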;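 also: 0% = DNA dye mix with DMSO and 100% = 100 µM mitoxantrone; hits displace the dye from DNA and so lower well fluorescence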
DNA CAG DR: DNA CAG dye complex inhibition, dose response counter-screen; shares compounds with rCAG RNA binder; DNA CAG/GTC duplex TO-PRO-1 dye displacement fluorescence; IC50, µM; actives 20% (n = 250); AID 686960; in the data active = IC50 below about 10 µM
An asterisk follows results filed as active; i = inactive; nt = no result shown. This is a sample that favours compounds with a hit; in the whole collection about 4.7% have one here.

SMILES	ADAM17 inh	DSG3 Ab inh	ADAM10 inh	rCAG RNA binder	KLK7 zymogen act	MPTP block	rCAG binder conf	DNA CAG counter	others
N#Cc1c(SC(C(=O)O)c2ccccc2)nc2c(c1-c1cccs1)CCCC2 (centres undefined)	-7.1	105.5	-2.7	67.2*	1.0	9.0	74.3*	28.2*	DNA CAG DR=i
CC(=O)c1ccc(Nc2nc(C(C)N)cs2)cc1 (centres undefined)	-3.9	nt	-7.7	0.3	0.7	-0.9	nt	nt
O=C(O)CC/C(=C\c1ccc(N2CCOCC2)c([N+](=O)[O-])c1)c1nc2ccccc2s1	3.8	100.8	8.9	48.4*	1.1	1.1	66.3*	24.5*
CC1(C)CC(=O)C2=C(C1)OC1=C(C(=O)CC(C)(C)C1)C2c1cc([N+](=O)[O-])cc([N+](=O)[O-])c1O	0.5	81.3	1.6	52.6*	0.2	1.3	64.1*	24.2*
O=C1OC(c2cccs2)Sc2ccccc21 (centres undefined)	-4.6	nt	-1.3	1.9	-0.8	-1.2	nt	nt
Cc1ccc(C(=O)N(NC2=NS(=O)(=O)c3ccccc32)S(=O)(=O)c2ccc(C)cc2)cc1	-2.2	103.2	0.0	63.9*	0.2	2.5	43.7*	12.7*
N#Cc1c(CSCC(=O)O)cc(=O)n2c1[nH]c1ccccc12	-19.3	98.8	-56.8	10.5	1.4	-0.1	nt	nt
Cc1cc(NS(=O)(=O)c2ccc(NC(=O)Cc3ccc(Cl)c(Cl)c3)cc2)on1	-4.9	nt	-8.4	57.0*	-0.4	nt	62.6*	23.9*
CC(Cc1cccs1)NC(=O)Nc1ccc(F)cc1 (centres undefined)	-4.5	107.3	-9.0	-2.2	0.7	5.4	nt	nt
COc1ccc(/C=C2/SC(=S)N(Cc3ccccc3)C2=O)cc1O	-0.2	85.7	8.4	44.0*	0.2	3.7	26.4	13.8*
CCOc1cccc(/C=N/NC(=S)Nc2ccccc2[N+](=O)[O-])c1O	0.4	86.8	2.1	35.1*	-0.7	10.9	35.3*	14.8*
O=C(CN(Cc1ccccc1)S(=O)(=O)c1ccc(Br)cc1)N/N=C/c1ccccc1C(=O)O	-3.6	91.3	2.3	51.0*	-0.2	5.5	57.0*	15.3*
CC(C)C(=O)Nc1ccccc1-c1nc2ccccc2[nH]c1=O	-5.6	108.6	-10.3	-0.6	-2.8	0.3	nt	nt
NC(=O)c1ccccc1NS(=O)(=O)c1ccccc1	-18.2	100.1	-65.8	1.2	-0.5	1.5	nt	nt
COc1ccc(NC(=O)CSc2nc3cccnc3n2C)cc1	1.8	110.7	5.3	-0.5	-0.3	-1.0	nt	nt
COc1ccc(OCC(=O)Nc2ccc(Cl)cc2)cc1	-2.0	96.8	-0.6	-1.3	0.5	-0.8	nt	nt
O=C(N[C@H](Cc1ccc(Cl)cc1)C(=O)O)OCC1c2ccccc2-c2ccccc21	-2.0	102.2	3.1	40.0*	0.2	1.3	66.4*	23.6*
O=C(CCCN1C(=O)/C(=C\c2ccco2)SC1=S)Nc1ccc2ccccc2c1	2.6	nt	7.5	31.1	0.0	2.8	nt	nt
CC(C)(C)OC(=O)N1CCC(Cc2cc(-c3cccc(Br)c3)no2)(C(=O)O)CC1	1.1	97.2	3.9	48.3*	0.6	-1.7	49.0*	13.8*	DNA CAG DR=>29.9
CC1(C(=O)NCc2ccc3c(c2)OCO3)CCN1C(=O)Cc1ccc(Cl)cc1Cl (centres undefined)	-2.1	nt	-5.0	0.0	0.7	-1.9	nt	nt
CCc1ccc(NC(=O)C(=O)NCC2CCCN2S(=O)(=O)c2ccccc2)cc1 (centres undefined)	0.8	121.0	2.4	0.2	0.0	-0.5	nt	nt
COc1ccccc1NS(=O)(=O)c1ccc(N/N=C/c2ccccc2OCC(=O)O)c([N+](=O)[O-])c1	-1.6	80.8	-2.6	92.1*	0.3	5.2	90.3*	66.5*
O=[N+]([O-])c1ccc2nc(NS(=O)(=O)c3ccc(F)cc3)sc2c1	2.7	nt	-1.2	43.2*	0.7	1.6	27.9	4.3
CC(C)=CCC/C(C)=C/Cc1c(O)ccc(C(=O)/C=C/c2ccc(O)cc2)c1O	4.6	nt	5.9	67.6*	0.6	2.2	39.3*	23.7*
O=C(O)c1ccc(CNS(=O)(=O)c2ccc(Oc3ccccc3Cl)cc2)cc1	0.9	107.1	7.9	38.7*	0.2	-0.9	28.1	6.6*
SMILES	ADAM17 inh	DSG3 Ab inh	ADAM10 inh	rCAG RNA binder	KLK7 zymogen act	MPTP block	rCAG binder conf	DNA CAG counter	others
O=C(NCc1cccs1)C1CCCN(S(=O)(=O)c2cccc3ccccc23)C1 (centres undefined)	6.0	nt	16.0	2.0	0.0	nt	nt	nt
OC[C@@H]1CN(Cc2cccs2)C[C@H](n2cnc3c(N4CCCC4)ncnc32)O1	-4.3	nt	-3.6	1.5	-0.3	-0.6	nt	nt
Nc1nc(Cl)nc2ccc(Br)cc12	-0.2	122.5	-0.3	5.5	-0.8	3.7	nt	nt
COc1cc(OC)cc(C(=O)Nc2cc(NC(=O)c3ccco3)ccc2OC)c1	1.0	100.8	-9.2	2.1	-0.2	0.4	nt	nt
FC(F)(F)c1cc(Cl)c2nc(-c3ccc(Cl)cc3)c(Cc3ccsc3)n2c1	-2.0	nt	-3.9	51.2*	0.1	8.9	16.1	6.1*
C=CCN1C(=O)C(CC(=O)O)SC1=Nc1ccc(N=Nc2ccccc2)cc1 (centres undefined)	-0.8	89.1	12.7	54.6*	0.0	2.6	36.8*	8.8*
COc1ccc(S(=O)(=O)N(C(C)=O)c2ccc3oc(=O)sc3c2)cc1	7.0	99.1	17.1	44.1*	0.4	4.3	10.1	6.0*
CCc1ccc(-n2c(=S)sc3c(=O)n(-c4ccccc4C)c(SCC(=O)O)nc32)cc1	2.2	86.1	10.0	41.2*	0.2	-0.4	43.8*	12.7*
Cc1cccc(Cc2cnc(N3C(=N)SC(c4ccccc4)C3=O)s2)c1 (centres undefined)	0.6	89.8	-3.2	39.6*	-0.5	-6.4	53.3*	18.4*
O=C(OC12CCCN(C1)/C(=C/c1ccc(Cl)cc1)C2)c1ccco1 (centres undefined)	3.5	nt	-7.8	7.0	0.2	nt	nt	nt
C=CCOC(=O)Nc1nc(CCNC(=O)OCc2ccccc2)c(C(=O)O)s1	-7.3	nt	-13.5	0.3	0.0	-1.1	nt	nt
O=S(=O)(Nc1cccc2c1ccc1cccn12)c1cccs1	-3.3	98.6	-5.8	38.3*	-1.0	2.0	32.3	12.8*
